Results reported in the supplement of paper PMC10849652.
About 8,800 targets were measured; listed, in parts, are those with a hit and a random draw of the rest. About 0.5% of all pairs of compound and target were hits. Values without a mark were called inactive.

Experiments:
Test in all cases: log2 fold change, soluble protein after heating vs DMSO (PISA); higher = thermal stabilisation; K562 lysate, 10 uM; active = over 0.2 and 3.5 SD of the protein, either way, in both replicates (recomputed)
ibrutinib = compound: C=CC(=O)N1CCC[C@@H](n2nc(-c3ccc(Oc4ccccc4)cc3)c3c(N)ncnc32)C1 [ibrutinib]
Method in brief: (§1)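 A 30 min treatment with 10 μM compound was applied to crude K562 extract at 1 mg/mL protein in PBS pH 7.4 with 1 mM MgCl2. Heating for 3 min spanned 48°C-58°C, after which aliquots were pooled, adjusted to 0.5% NP-40 at 4°C and spun at 21,000xg for 90 min. TMTpro 16plex LC-MS/MS of the supernatant, with channel sums equalised, gave values recorded as log-two fold change in thermal stability against solvent controls, from duplicates.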

[1] = compound: CC(=O)c1cnc2ccc(-c3cc(Cl)c(O)c(Cl)c3)nc2c1N[C@H]1CC[C@H](CN(C)C)CC1
Method in brief: as §1

ralimetinib = compound: CC(C)(C)Cn1c(N)nc2ccc(-c3[nH]c(C(C)(C)C)nc3-c3ccc(F)cc3)nc21 [ralimetinib]
Method in brief: as §1

[2] = compound: CC(C)(O)CC(=O)NCCn1ccc2ncnc(Nc3ccc(Oc4cccc(C(F)(F)F)c4)c(Cl)c3)c21
Method in brief: as §1

[3] = compound: CC(C)C1=C2N=C(C=C(N2N=C1)NCC3=CC=CC=C3)NCCCCCCN
Method in brief: as §1

[4] = compound: CC1=C(C(CC(=O)N1)C2=CC=C(C=C2)C(F)(F)F)C(=O)NC3=C(C=C4C(=C3)C=NN4)F
Method in brief: as §1

[5] = compound: CC1=C(C2=C(C=C1)C(=O)C3=CC=CC=C3N2CCCN)C
Method in brief: as §1

[6] = compound: CC1=C(C=C(C=C1)NC(=O)C2=CC(=CC=C2)C(C)(C)C#N)NC3=CC4=C(C=C3)N=CN(C4=O)C
Method in brief: as §1

[7] = compound: CC1=C(C=C(C=C1)NC(=O)C2=CC(=CC=C2)N(C)C)NC(=O)C3=CC=C(C=C3)O
Method in brief: as §1

[8] = compound: CC1=CC=C(C=C1)SC2=C3C=C(SC3=CN=C2)C(=O)N
Method in brief: as §1

Chain of UniProt Q16539 (Q16539 whole entry, looked up): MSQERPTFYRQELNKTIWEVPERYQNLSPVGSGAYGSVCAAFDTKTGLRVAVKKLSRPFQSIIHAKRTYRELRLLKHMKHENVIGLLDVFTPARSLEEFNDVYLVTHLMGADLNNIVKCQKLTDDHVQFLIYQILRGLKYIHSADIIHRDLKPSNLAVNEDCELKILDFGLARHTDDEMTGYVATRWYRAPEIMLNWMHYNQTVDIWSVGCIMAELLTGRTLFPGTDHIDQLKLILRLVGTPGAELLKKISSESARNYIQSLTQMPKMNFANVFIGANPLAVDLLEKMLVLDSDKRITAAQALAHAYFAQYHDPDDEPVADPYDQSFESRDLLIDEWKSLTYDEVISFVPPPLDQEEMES
Chain of UniProt Q96T76 (Q96T76 whole entry, looked up): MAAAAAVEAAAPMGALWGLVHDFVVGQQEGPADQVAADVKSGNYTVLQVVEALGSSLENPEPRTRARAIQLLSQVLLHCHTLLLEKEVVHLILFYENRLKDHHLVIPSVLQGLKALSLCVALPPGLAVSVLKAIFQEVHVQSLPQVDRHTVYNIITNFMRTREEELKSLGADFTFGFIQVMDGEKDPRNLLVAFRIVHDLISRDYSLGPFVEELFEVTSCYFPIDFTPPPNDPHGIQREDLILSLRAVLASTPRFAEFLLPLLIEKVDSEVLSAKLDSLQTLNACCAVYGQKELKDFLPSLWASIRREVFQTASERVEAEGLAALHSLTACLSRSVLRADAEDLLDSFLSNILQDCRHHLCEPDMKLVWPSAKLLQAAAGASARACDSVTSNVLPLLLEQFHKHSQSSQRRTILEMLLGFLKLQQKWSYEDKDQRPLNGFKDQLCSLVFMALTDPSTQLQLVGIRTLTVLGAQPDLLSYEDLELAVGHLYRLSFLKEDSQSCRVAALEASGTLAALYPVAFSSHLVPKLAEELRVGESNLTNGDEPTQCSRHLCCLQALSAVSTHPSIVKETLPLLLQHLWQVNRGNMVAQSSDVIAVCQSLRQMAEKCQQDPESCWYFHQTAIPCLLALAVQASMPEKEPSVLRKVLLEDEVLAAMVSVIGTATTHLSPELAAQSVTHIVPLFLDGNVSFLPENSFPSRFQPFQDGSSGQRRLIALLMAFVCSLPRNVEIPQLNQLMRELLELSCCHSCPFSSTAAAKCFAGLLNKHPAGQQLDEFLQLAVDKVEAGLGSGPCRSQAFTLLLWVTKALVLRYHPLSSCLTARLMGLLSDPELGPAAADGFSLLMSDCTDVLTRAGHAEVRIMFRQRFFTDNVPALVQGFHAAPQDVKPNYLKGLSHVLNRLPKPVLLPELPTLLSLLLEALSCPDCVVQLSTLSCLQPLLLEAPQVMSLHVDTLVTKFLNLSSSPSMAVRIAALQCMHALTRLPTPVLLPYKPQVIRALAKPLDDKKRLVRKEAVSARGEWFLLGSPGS
Chain of UniProt Q9BTE3 (Q9BTE3 whole entry, looked up): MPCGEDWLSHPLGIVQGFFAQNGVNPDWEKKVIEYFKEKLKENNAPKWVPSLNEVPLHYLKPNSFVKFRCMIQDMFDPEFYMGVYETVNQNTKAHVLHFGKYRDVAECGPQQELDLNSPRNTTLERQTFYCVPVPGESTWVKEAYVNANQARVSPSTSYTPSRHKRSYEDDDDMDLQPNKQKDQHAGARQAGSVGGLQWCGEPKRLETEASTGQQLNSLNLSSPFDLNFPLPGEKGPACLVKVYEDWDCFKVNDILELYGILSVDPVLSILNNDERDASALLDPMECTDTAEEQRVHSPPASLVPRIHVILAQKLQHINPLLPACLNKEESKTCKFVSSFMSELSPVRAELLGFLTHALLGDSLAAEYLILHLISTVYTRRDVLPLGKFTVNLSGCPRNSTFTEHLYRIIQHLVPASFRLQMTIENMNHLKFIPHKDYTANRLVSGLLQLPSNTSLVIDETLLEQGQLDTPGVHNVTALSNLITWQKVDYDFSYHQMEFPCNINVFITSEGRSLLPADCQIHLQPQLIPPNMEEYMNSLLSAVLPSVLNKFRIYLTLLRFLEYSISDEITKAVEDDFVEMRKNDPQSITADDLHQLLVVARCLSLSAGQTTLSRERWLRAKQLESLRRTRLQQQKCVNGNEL
Chain of UniProt Q9BVC4 (Q9BVC4 whole entry, looked up): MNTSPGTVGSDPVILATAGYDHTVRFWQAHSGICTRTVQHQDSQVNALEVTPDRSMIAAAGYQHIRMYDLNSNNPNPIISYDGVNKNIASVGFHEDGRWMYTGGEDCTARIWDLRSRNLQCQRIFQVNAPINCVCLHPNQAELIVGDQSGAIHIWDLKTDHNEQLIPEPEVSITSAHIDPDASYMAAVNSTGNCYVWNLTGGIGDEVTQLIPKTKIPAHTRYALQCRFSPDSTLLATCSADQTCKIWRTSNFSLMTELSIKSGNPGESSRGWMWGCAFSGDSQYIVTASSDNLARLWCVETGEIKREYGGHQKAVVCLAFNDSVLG
Chain of UniProt Q9GZY8 (Q9GZY8 whole entry, looked up): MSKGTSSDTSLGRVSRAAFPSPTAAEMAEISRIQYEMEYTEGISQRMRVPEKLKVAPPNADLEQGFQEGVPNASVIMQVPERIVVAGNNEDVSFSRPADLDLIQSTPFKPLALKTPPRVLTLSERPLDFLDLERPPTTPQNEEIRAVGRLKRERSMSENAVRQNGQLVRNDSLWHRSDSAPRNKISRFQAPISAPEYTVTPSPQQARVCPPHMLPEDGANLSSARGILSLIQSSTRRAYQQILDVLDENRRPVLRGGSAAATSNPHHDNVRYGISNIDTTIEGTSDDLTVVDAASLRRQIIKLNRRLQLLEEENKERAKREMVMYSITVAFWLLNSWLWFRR
Chain of UniProt P28482 (P28482 whole entry, looked up): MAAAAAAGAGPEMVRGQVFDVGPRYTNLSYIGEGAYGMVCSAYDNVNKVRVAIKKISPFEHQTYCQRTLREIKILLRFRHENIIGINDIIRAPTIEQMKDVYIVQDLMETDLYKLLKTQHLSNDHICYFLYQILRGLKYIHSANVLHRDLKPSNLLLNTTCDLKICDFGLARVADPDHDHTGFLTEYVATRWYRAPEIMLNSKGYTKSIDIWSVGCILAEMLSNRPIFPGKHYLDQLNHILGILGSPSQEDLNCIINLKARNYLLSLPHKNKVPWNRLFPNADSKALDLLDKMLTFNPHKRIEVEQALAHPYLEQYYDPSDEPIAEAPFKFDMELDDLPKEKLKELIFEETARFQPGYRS
Chain of UniProt Q8IWC1 (Q8IWC1 whole entry, looked up): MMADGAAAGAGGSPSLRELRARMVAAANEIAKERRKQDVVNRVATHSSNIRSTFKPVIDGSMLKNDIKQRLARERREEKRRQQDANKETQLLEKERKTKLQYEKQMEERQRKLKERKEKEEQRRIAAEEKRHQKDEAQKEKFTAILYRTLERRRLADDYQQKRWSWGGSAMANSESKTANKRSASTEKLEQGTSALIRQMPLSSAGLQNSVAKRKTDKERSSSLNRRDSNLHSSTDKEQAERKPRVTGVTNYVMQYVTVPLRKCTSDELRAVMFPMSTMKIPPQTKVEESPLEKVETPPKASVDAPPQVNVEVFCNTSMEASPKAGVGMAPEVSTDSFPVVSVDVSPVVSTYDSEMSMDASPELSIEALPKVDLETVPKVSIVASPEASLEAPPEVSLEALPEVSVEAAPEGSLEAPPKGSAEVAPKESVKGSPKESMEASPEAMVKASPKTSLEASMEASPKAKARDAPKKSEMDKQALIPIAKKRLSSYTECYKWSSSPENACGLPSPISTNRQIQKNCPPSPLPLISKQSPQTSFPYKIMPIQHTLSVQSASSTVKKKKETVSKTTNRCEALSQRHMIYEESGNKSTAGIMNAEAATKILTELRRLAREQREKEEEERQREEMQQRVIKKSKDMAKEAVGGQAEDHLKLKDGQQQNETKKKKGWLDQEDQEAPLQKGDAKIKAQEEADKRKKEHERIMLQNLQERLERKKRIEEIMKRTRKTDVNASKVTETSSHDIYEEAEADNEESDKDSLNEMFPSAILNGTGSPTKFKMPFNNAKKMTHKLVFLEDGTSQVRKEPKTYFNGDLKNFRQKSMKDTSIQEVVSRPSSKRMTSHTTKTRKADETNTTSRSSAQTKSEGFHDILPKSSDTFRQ
Chain of UniProt Q1ED39 (Q1ED39 whole entry, looked up): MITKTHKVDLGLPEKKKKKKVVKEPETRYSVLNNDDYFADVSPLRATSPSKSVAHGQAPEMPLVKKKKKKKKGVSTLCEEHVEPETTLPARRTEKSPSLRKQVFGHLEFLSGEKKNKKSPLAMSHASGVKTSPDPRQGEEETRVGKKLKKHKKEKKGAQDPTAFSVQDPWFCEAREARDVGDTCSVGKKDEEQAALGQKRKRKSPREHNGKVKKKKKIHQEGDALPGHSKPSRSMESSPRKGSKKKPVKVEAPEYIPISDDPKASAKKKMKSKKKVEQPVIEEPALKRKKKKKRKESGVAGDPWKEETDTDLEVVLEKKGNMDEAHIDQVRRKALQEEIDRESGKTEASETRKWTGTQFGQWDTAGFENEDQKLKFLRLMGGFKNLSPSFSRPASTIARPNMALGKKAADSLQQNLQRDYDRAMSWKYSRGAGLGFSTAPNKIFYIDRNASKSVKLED
Chain of UniProt P45985 (P45985 whole entry, looked up): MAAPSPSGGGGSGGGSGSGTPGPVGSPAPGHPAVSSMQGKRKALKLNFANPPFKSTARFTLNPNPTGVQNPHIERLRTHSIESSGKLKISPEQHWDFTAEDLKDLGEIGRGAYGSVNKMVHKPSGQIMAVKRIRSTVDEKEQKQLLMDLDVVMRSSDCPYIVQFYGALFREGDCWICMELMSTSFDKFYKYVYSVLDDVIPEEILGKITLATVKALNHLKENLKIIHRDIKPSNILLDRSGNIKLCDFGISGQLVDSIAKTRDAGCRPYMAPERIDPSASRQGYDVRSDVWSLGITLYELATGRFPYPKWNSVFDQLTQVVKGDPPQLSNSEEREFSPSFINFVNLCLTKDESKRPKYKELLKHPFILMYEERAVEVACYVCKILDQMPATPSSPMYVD
Chain of UniProt Q14657 (Q14657 whole entry, looked up): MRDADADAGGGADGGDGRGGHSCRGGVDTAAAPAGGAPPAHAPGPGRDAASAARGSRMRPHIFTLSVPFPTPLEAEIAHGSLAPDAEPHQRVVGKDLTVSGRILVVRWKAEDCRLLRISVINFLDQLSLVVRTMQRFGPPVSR

Target	log2 fold change (ibrutinib)	log2 fold change [1]	log2 fold change (ralimetinib)	log2 fold change [2]	log2 fold change [3]	log2 fold change [4]	log2 fold change [5]	log2 fold change [6]	log2 fold change [7]	log2 fold change [8]
KIF2C (UniProt Q99661)	0.004	0.014	0.048	0.025	-0.014	-0.005	-0.004	0.004	0.039	0.016
MAP2K4 isoform 2 (UniProt P45985)	0.051	0.316	-0.029	-0.015	0.042	-0.008	0.006	-0.055	0.033	-0.045
KMT2A isoform 3 (UniProt Q03164)	-0.054	0.005	-0.008	-0.117	0.019	-0.114	-0.047	-0.046	0.025	0
MRPL28 (UniProt Q13084)	0.151	0.04	0.027	-0.005	0.012	-0.112	-0.017	0.057	-0.012	0.023
KNOP1 (UniProt Q1ED39)	-0.079	-0.096	-0.096	-0.133	-0.031	0.052	-0.114	0.155	-0.033	-0.118
MCMBP (UniProt Q9BTE3)	0.001	-0.007	0.016	0.038	-0.009	0	0.008	0.008	0.011	0.014
MICB, A0A140T979	0.074	0.317	-0.037	-0.101	-0.07	-0.11	-0.002	0.016	0.004	-0.068
MAP4 (UniProt P27816)	0.002	-0.005	-0.016	-0.002	0.016	-0.023	-0.016	0.006	-0.001	-0.008
MAD2L2 (UniProt Q9UI95)	-0.015	-0.173	0.103	-0.08	-0.03	-0.001	-0.059	0.053	-0.106	-0.132
MON2 isoform 5 (UniProt Q7Z3U7)	-0.027	0.001	0.017	-0.042	-0.02	0.012	0.002	0.01	0.025	0
KIF22 (UniProt Q14807)	0.012	-0.02	0.006	-0.27	0.028	0.016	-0.142	0.143	-0.027	-0.117
LRWD1 (UniProt Q9UFC0)	0.082	-0.009	0.004	0	0.035	0.015	-0.004	0	0.032	0.04
MARK1 (UniProt Q9P0L2)	-0.006	-0.054	0.078	0.046	0.021	0.011	0.021	0.07	0.04	0.007
MAPK3 (UniProt P27361)	0.001	0.017	-0.02	-0.018	-0.033	-0.012	-0.006	0.026	-0.022	-0.028
MAPK1 (UniProt P28482)	0.001	0	-0.066	0.012	-0.029	-0.022	0.023	-0.039	-0.03	0.003
LAGE3 (UniProt Q14657)	0.047	0.002	0.012	0	-0.004	-0.147	-0.098	-0.002	0.031	0.046
MAP2K1 (UniProt Q02750)	0.204	0.519 (active)	-0.021	0.075	0	-0.024	-0.04	0.007	-0.012	-0.004
MED10 (UniProt Q9BTT4)	-0.029	-0.087	-0.015	-0.055	-0.019	-0.013	-0.025	0.02	0.074	0.074
MGST1 (UniProt P10620)	0.052	0.039	0.054	-0.047	-0.002	0.002	-0.078	-0.01	0.014	0.05
LUC7L (UniProt Q9NQ29)	0.007	0.003	0.008	0.027	0.056	0.002	0.007	-0.04	-0.01	0.02
MAPK14 (UniProt Q16539)	0.042	0.238	1.16 (active)	-0.008	-0.06	-0.14	-0.026	0.88 (active)	0.455	-0.007
MLST8 (UniProt Q9BVC4)	0	0.011	-0.038	0.021	0.063	-0.042	-0.021	-0.003	0.044	0.023
MRPL15 (UniProt Q9P015)	0.003	-0.078	-0.024	-0.056	-0.01	-0.007	-0.133	0.032	0.009	-0.023
MICU1 isoform 3 (UniProt Q9BPX6)	-0.011	-0.021	0.023	0.001	-0.02	0	0.013	-0.028	0.038	0.019
MARK2 (UniProt E9PC69)	0.139	-0.053	0.014	-0.004	0.015	-0.012	-0.063	0.024	0.045	0.012
LIG4 (UniProt P49917)	0.056	0.174	-0.001	-0.023	0.013	-0.016	-0.021	0.004	0.015	0.109
MMS19 isoform 8 (UniProt Q96T76)	-0.023	-0.011	0.022	-0.02	-0.041	0.006	-0.018	0.013	0.055	0.004
MAP7D3 (UniProt Q8IWC1)	-0.073	0.005	0.023	-0.019	-0.22	0.035	0.009	0.046	0.087	-0.039
MFF isoform 2 (UniProt Q9GZY8)	0.007	-0.044	-0.03	-0.033	-0.052	0	0.004	0.032	0.022	-0.024
